# KB-V1 MDR tox = KB-V1 MDR subline cytotoxicity. 400,000 tested, 3.4% active. Potency, µM (doses to about 46.1 µM), usual class: cytotoxic. KB-V1 MDR cells viability, CellTiter-Glo, 72 h; note: % is set by controls: 0 for no effect and ±100 for the full control effect; nearly all actives have a fitted effect of over 60% in size
#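 Cytotoxicity via CellTiter-Glo luminescence after 72 h compound exposure at 37 degrees C. Cells: drug-selected KB-V1 line, DMEM phenol-red free plus 10% FBS. Compounds tested at multiple concentrations; normalized data fitted to concentration-effect curves.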
# S2 tox = cell viability loss in ATXN counter-screen. S2 cells (HEK-293 line with an ATXN2-luciferase reporter) viability, CellTiter-Fluor protease fluorescence, 24 h. Potency, µM (titrated, usually from 56.7 µM), actives largely listed as cytotoxic. 400,000 tested, 0.49% active; note: nearly all actives have a fitted effect of over 40% in size
# TGFb inhibitor = inhibitors of TGF-b signaling | 410,000 tested, 1.2% active | Potency, µM (titrated, usually from 46.1 µM), for inactives: at the highest dose activity, negative = inhibition, usual class: inhibitors | HepG2 CAGA-GFP TGF-b/SMAD3 reporter, GFP fluorescence, 18 h; TGF-beta stimulated, 500 pg/mL final; note: % is set by controls: 0 for no effect and ±100 for the full control effect; nearly all actives have a fitted effect of over 65% in size
#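 HEPG2 CAGA-GFP cells (1000/well, DMEM with 1% FBS) were pre-incubated 2 h at 37 degrees C, given compound by pin tool, then stimulated with TGF-beta at 500 pg/mL final for 18 h before per-cell GFP fluorescence imaging.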
# KB-3-1 cytotox = kills parental KB-3-1 adenocarcinoma cells. AID 1347075. Potency, µM (series often up to 46.1 µM), actives largely listed as cytotoxic. KB-3-1 viability, CellTiter-Glo ATP luminescence, 72 h. 400,000 tested, 1.4% active; note: % is set by controls: 0 for no effect and ±100 for the full control effect; nearly all actives have a fitted effect of over 60% in size
#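 Here the drug-naive KB-3-1 line serves as comparator for MDR sub-line selectivity; cells received compound titrations, 72 h at 37 °C, then CellTiter-Glo readout.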
# ATXN2 expr inh = reduces ATXN2 reporter expression in HEK-293 cells; Potency, µM (top dose mostly 57 µM), inactives show at the top dose activity change, negative = inhibition, usual class: inhibitors; 360,000 tested, 0.72% active; AID 1745845; HEK-293 ATXN2-luciferase reporter, luminescence, 24 h; note: % is set by controls: 0 for no effect and ±100 for the full control effect; nearly all actives have a fitted effect of over 55% in size
#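 qHTS (up to 57 uM final) was run with 24 h compound exposure of reporter cells at 37 °C. Each well was multiplexed: SteadyGlo luminescence measured ATXN2-luciferase expression after a fluorogenic Gly-Phe-AFC viability readout (25 uM final).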
# HepG2 tox-1 = HepG2 cytotoxicity, counter-screen for TGF-b inhibitors; 410,000 tested, 0.76% active; Potency, µM (highest dose often 46.1 µM), for inactives: at the highest dose activity change, negative = cytotoxicity, most hits filed as cytotoxic; HepG2 CAGA-GFP viability, ATP luminescence, 18 h; AID 588856
#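 CellTiter-Glo luminescence gave cytotoxicity after 18 hours at 37 degrees C. The cells were HepG2 CAGA-GFP in 1% FBS DMEM, stimulated with 500 pg/mL TGF-beta after compound addition. %Activity was normalised to no-cell wells (complete cell-killing) and DMSO (no toxicity), and curves were fitted and classified.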
# TGFb confirm = confirmation of TGF-b signaling inhibitors in HepG2 reporter cells | shares compounds with TGFb inhibitor | 1,600 tested, 63% active | Potency, µM (highest dose often 46.1 µM), for inactives: at the top dose activity, negative = inhibition, hits mostly inhibitors | HepG2 CAGA-GFP TGF-b reporter, GFP fluorescence, 18 h; cells stimulated with TGF-beta, 500 pg/mL; note: % is set by controls: 0 for no effect and ±100 for the full control effect; nearly all actives have a fitted effect of over 65% in size
# HepG2 tox-2 = toxic to HepG2 cells in TGF-b counterscreen; 1,600 tested, 27% active; Potency, µM (series often up to 46.1 µM), inactives show top-dose activity, negative = cytotoxicity, hits mostly inhibitors; HepG2 CAGA-GFP viability, ATP luminescence, 18 h; cells stimulated with TGF-beta, 500 pg/mL; AID 720535; shares compounds with TGFb inhibitor; note: % is set by controls: 0 for no effect and ±100 for the full control effect; nearly all actives have a fitted effect of over 70% in size
# TGFb CCL64 inh = blocks TGF-b signaling in CCL64 reporter cells; shares compounds with TGFb inhibitor; CCL64 CAGA-GFP reporter, TGF-b stimulated, GFP fluorescence, 18 h; Potency, µM (doses to about 46.1 µM), inactives show at the top dose activity, negative = inhibition, most hits filed as inhibitors; 1,600 tested, 41% active; note: nearly all actives have a fitted effect of over 65% in size
# COP TGFb inh = blocks TGF-b signaling in HepG2 COP reporter; shares compounds with TGFb inhibitor; HepG2 COP-GFP TGF-b reporter, GFP fluorescence, 18 h; cells stimulated by added recombinant TGF-beta; 1,600 tested, 3% active; Potency, µM (series often up to 46.1 µM), for the others: at the top dose activity, negative = inhibition, hits mostly inhibitors; AID 720537; note: nearly all actives have a fitted effect of over 70% in size
# * marks the source's active call; other numbers are inactive results; i = inactive; ? = inconclusive; · = not tested or not shown. Rows were chosen to be rich in hits. Some 5.9% of all compounds tested hit in one or more screens of this group. Calls come from the whole dose curve; as a rule, active = well fitted curve in the direction sought with a large enough effect; inconclusive = small, poorly fitted or top-dose-only effect, or another doubt; inactive = no such curve, though single readings can be large; an effect the other way counts as inactive or inconclusive. Potency is the fitted concentration of half-maximal effect.
SMILES,KB-V1 MDR tox,S2 tox,TGFb inhibitor,KB-3-1 cytotox,ATXN2 expr inh,HepG2 tox-1,TGFb confirm,HepG2 tox-2,TGFb CCL64 inh,COP TGFb inh
COc1ccc2cc(CN(CC3CCCO3)S(=O)(=O)c3ccc(C(C)=O)cc3)c(=O)[nH]c2c1 (stereo not drawn),i,i,11.0%,i,4.3%,-2.0%,·,·,·,·
CCOc1ccc(C(C)=O)cc1COC(=O)c1cc([N+](=O)[O-])ccc1N1CCOCC1,i,i,16.3%,i,-16.7%,0.8%,·,·,·,·
O=C(O)c1ccc(/C=C2\COc3ccccc3C2=O)cc1,i,i,14.1µM*,i,-34.3%,-19.6%,16.4µM*,16.4µM*,-88.6%,25.7%
CCOc1ccc(NC(=O)COC(=O)c2cc([N+](=O)[O-])ccc2N2CCOCC2)cc1,i,?,-3.3%,i,-23.4%,-2.2%,·,·,·,·
CCOc1c(Br)cc(C2CC(=O)Nc3cc(OC)c(OC)cc32)cc1OC (stereo not drawn),i,i,16.2%,i,10.7%,-0.1%,·,·,·,·
COc1ccc2ccccc2c1/C=N/NC(=O)c1nnn(-c2nonc2N)c1C(C)C,?,i,?,i,-16.4%,-10.3%,·,·,·,·
Cc1ccc(Cl)cc1N1CCN(S(=O)(=O)c2ccc3[nH]c4c(c3c2)CCCCC4)CC1,?,i,-28.4%,i,-1.3%,-29.3%,·,·,·,·
Cc1ccc(CN=C(N)Nc2nc(C)cc(C)n2)cc1,i,i,15.8µM*,2.59µM*,-26.4%,-2.0%,14.6µM*,?,?,12.2%
Nc1ncnc2nc(SCC(=O)Nc3ccccc3F)[nH]c12,?,i,7.94µM*,i,12.5%,-1.2%,10.3µM*,-13.1%,16.4µM*,1.5%
O=C(c1ccc(CSc2nc3ccncc3[nH]2)cc1)N1CCN(c2cccc(Cl)c2)CC1,i,?,7.94µM*,?,?,-44.6%,16.4µM*,?,?,11.9%
CCOc1cc(/C=N/Nc2nc3ccccc3[nH]2)cc(Br)c1OCC(=O)N(C)C,?,?,8.91µM*,?,?,17.7%,11.6µM*,?,?,20.2%
CC(=O)c1cccc(NC(=O)CCc2nc3cccnc3n2Cc2cccs2)c1,i,i,-2.0%,i,-5.5%,-21.7%,·,·,·,·
Cc1cccc(NS(=O)(=O)c2ccc(-c3cnc(C4CC4)o3)cc2)c1C,?,?,14.1µM*,0.184µM*,·,-24.9%,1.84µM*,?,4.11µM*,17.6%
O=C(Nc1sc2c(c1C(=O)NCc1cccnc1)CCCC2)c1cc(=O)c2ccccc2o1,i,i,-1.6%,i,16.0%,-0.2%,·,·,·,·
COc1ccc(CN2CCOc3ccc(CN4CCCCC4CO)cc3C2)c(OC)c1 (stereo not drawn),·,i,·,·,·,·,·,·,·,·
CCOC(=O)Nc1nc(-c2ccccc2)c(C(=O)c2ccc(Cl)cc2)s1,1.3µM*,?,8.91µM*,1.16µM*,-12.2%,16.0%,7.31µM*,-8.7%,9.2µM*,3.0%
COc1ccc(C)cc1NC(=O)N1CCN(c2cc(-c3noc(C)n3)ccc2C)CC1,?,i,?,i,-8.0%,-13.8%,·,·,·,·
CCOC(=O)c1cnc2ccc(OCC)cc2c1N1CCN(c2ccccc2)CC1,?,i,?,?,-16.9%,-25.5%,·,·,·,·
Cc1ccc(OCC(O)Cn2c3ccccc3c3ccccc32)cc1 (stereo not drawn),?,i,?,i,-25.7%,-114.3%,·,·,·,·
O=C(Nc1ccc(Cl)cc1)Nc1csc([N+](=O)[O-])c1,?,i,3.98µM*,i,?,-25.6%,6.51µM*,6.51µM*,5.17µM*,75.9%
COCc1c(C(=O)N2CCN(C(C)C)CC2)cnn1-c1nccc(-c2cc(C)sc2C)n1,·,i,·,·,·,·,·,·,·,·
O=c1c2oc3ccccc3c2n(Cc2ccc(Cl)cc2)c(=O)n1Cc1ccco1,i,i,-2.8%,i,-15.9%,-44.5%,·,·,·,·
Cc1ccc(NS(=O)(=O)c2ccc(N3CCN(c4ccc(O)cc4)CC3)c([N+](=O)[O-])c2)c(C)c1,?,i,14.1µM*,?,?,-4.4%,11.6µM*,?,?,69.0%
CC(C(=O)N1CCc2ccccc21)N1CCN(c2cccc(C(F)(F)F)c2)CC1 (stereo not drawn),i,i,7.08µM*,i,-17.1%,-39.4%,?,3.3%,?,-9.4%
Cc1c(C(=O)NCC2(N3CCCCC3)CCCC2)cnn1-c1nccc(-c2ccccc2F)n1,·,i,·,·,·,·,·,·,·,·
CCCC(=O)NC(=S)Nc1cccc(Cl)c1N1CCCCC1,18.4µM*,?,7.94µM*,?,?,-87.4%,14.6µM*,?,?,51.1%
O=C1NC(=O)c2cc(Br)cc3cccc1c23,?,i,11.9%,i,-13.2%,2.6%,·,·,·,·
